Among the data in the antibiotic and cytotoxicity screens of Wong et al. (2023) are growth inhibition call values, retold here.

The whole screen tested about 39,000 compounds, of which about 500 (1.3%) were called active. For the sample, actives were picked, then their nearest neighbours and some compounds at random.

The test has as its system S. aureus RN4220. The test is described as follows: growth inhibition call (relative growth <= 0.2). As to conditions: 50 µM.
Consider `O=C1O[C@H](c2ccccc2)[C@H](c2ccccc2)N2[C@H]1[C@@H](C(=O)O)[C@]1(C(=O)Nc3ccc(Cl)cc31)[C@H]2c1ccc(F)cc1`, for which the growth inhibition call is “active”.
For `CSc1cccc2sc(Nc3ccc(Cl)cc3)nc12`, the growth inhibition call is “active”.
As for `NCC1OC(OC2C(N)CC(N)C(O)C2OC2OC(CO)C(O)C2O)C(N)C(O)C1O.O=S(=O)(O)O` (centres undefined), the growth inhibition call was “inactive”.
In the case of `C[C@@H]1CCCCO[C@H](CN(C)C(=O)CCCN(C)C)[C@H](C)CN([C@@H](C)CO)C(=O)c2cc(NC(=O)Nc3cccc4ccccc34)ccc2O1`, the growth inhibition call is “inactive”.
Turning to `C[C@@H]1CN([C@H](C)CO)C(=O)Cc2cc(NC(=O)CCN3CCOCC3)ccc2O[C@@H]1CN(C)C(=O)Nc1ccc2c(c1)OCO2`, the growth inhibition call was “inactive”.
Under `CCCNC(=O)c1cc2c(c(-c3cccc(-c4cccc(F)c4)c3)n1)[C@H](CCO)N([S@@](=O)C(C)(C)C)C2` stands “active”.
Consider `O=C(C[C@H]1CC[C@H]2[C@@H](COC[C@@H](O)CN2C(=O)Nc2ccc(C(F)(F)F)cc2)O1)NCCc1ccncc1`, for which the growth inhibition call was “active”.
Under `C[C@@H]1CN([C@@H](C)CO)C(=O)c2cccc(NS(C)(=O)=O)c2O[C@@H]1CN(C)C(=O)Nc1ccc2c(c1)OCO2` stands “inactive”; under `C[C@@H]1CCCCO[C@H](CN(C)C(=O)Nc2cccc3ccccc23)[C@@H](C)CN([C@@H](C)CO)C(=O)c2cc(NC(=O)Nc3ccc(F)cc3)ccc2O1`, “inactive”.
With `CCCN(C)C[C@H]1OCCCC[C@H](C)Oc2ccc(NC(=O)CCC(F)(F)F)cc2C(=O)N([C@H](C)CO)C[C@@H]1C`, the growth inhibition call is “inactive”.
As to `C[C@H]1CCCCO[C@H](CN(C)S(=O)(=O)c2ccc(Cl)cc2)[C@@H](C)CN([C@@H](C)CO)C(=O)c2cc(NC(=O)Nc3ccc4c(c3)OCO4)ccc2O1`, the growth inhibition call is “inactive”.
Turning to `C[C@@H]1CN([C@H](C)CO)C(=O)CCCn2nncc2CO[C@@H]1CN(C)C(=O)Nc1cccc(C(F)(F)F)c1`, the growth inhibition call was “active”.
Turning to `CC1(C)SC2C(NC(=O)C(NC(=O)N3CCNC3=O)c3ccccc3)C(=O)N2C1C(=O)[O-].[Na+]` (centres undefined), the growth inhibition call is “active”.
The same measure for `COc1ccc(S(=O)(=O)N(C)C[C@@H]2Oc3cc(C4=CCCC4)ccc3S(=O)(=O)N([C@@H](C)CO)C[C@H]2C)cc1`: “inactive”; for `CC1(Cn2ccnn2)C(C(=O)O)N2C(=O)CC2S1(=O)=O` (centres undefined): “active”.
Under `C[C@@H]1CN([C@H](C)CO)C(=O)Cc2cc(NS(=O)(=O)c3cn(C)cn3)ccc2O[C@H]1CN(C)S(=O)(=O)c1ccccc1` stands “inactive”.
The same measure for `COC1(NC(=O)C(C(=O)[O-])c2ccc(O)cc2)C(=O)N2C(C(=O)[O-])=C(CSc3nnnn3C)COC21.[Na+].[Na+]` (centres undefined): “active”.
Consider `Cc1noc(C)c1NC(=O)N(C)C[C@@H]1Oc2ccc(NS(=O)(=O)c3cn(C)cn3)cc2CC(=O)N([C@H](C)CO)C[C@@H]1C`, for which the growth inhibition call was “inactive”.
As to `c1ccc(-c2nc(C34CC5CC(CC(C5)C3)C4)cs2)cc1`, the growth inhibition call was “inactive”.
Take `CC(=O)c1c(C)nn(CC(=O)O)c1C`: the growth inhibition call is “inactive”.
For the compound `CO[C@@H]1CN(C)C(=O)c2ccc(NC(=O)Nc3ccc(F)cc3)cc2OC[C@@H](C)N(C(=O)c2ccc(F)cc2)C[C@H]1C`, the growth inhibition call was “inactive”.
With `Cn1cnc(CCNC(=O)C[C@H]2CC[C@H]3[C@@H](COC[C@@H](O)CN3C(=O)Nc3ccc(C(F)(F)F)cc3)O2)c1`, the growth inhibition call is “active”.
Regarding `COc1ccc(CN2C[C@H](C)[C@@H](OC)CN(C)C(=O)c3ccc(NC(=O)c4nc5ccccc5s4)cc3OC[C@H]2C)cc1`, the growth inhibition call is “inactive”.
The same measure for `C[C@H]1CN([C@@H](C)CO)C(=O)Cc2cc(NS(=O)(=O)c3cn(C)cn3)ccc2O[C@@H]1CN(C)C(=O)Nc1ccc2c(c1)OCO2`: “inactive”.
Consider `CCOc1cc(OCC)cc(C(=O)N[C@@H](Cc2ccc(-n3cc(CCC(=O)NO)nn3)cc2)C(=O)OC)c1`, for which the growth inhibition call was “inactive”.
On to `Cc1cn([C@H]2C[C@H](O)[C@@H](CO)O2)c(=O)[nH]c1=O`, for which the growth inhibition call is “inactive”.
The same measure for `C[C@H]1CN([C@@H](C)CO)C(=O)c2cccc(NC(=O)Nc3ccc4c(c3)OCO4)c2O[C@@H]1CN(C)C(=O)Nc1ccc(C(F)(F)F)cc1`: “inactive”; for `C[C@@H]1CN([C@H](C)CO)C(=O)c2cccc(NC(=O)NC3CCCCC3)c2O[C@H]1CN(C)C(=O)Nc1ccc(C(F)(F)F)cc1`: “inactive”; for `Cn1c(-c2ccccc2)c[nH]c1=S`: “inactive”.
The same measure for `CN1C(=O)c2cc(NC(=O)C3CCC3)ccc2OC[C@@H]2O[C@H](CC(=O)NCCc3ccncc3)CC[C@@H]21`: “inactive”; for `COc1ccc(S(=O)(=O)Nc2ccc3c(c2)C(=O)N([C@@H](C)CO)C[C@@H](C)[C@H](CN(C)Cc2ccc(C(F)(F)F)cc2)OCCCC[C@H](C)O3)cc1`: “inactive”; for `C[C@@H]1CN([C@@H](C)CO)C(=O)c2cccc(NC(=O)C3CC3)c2O[C@H]1CN(C)Cc1ccc(C(=O)O)cc1`: “inactive”.
For the compound `Cc1noc(C)c1S(=O)(=O)N(C)C[C@@H]1OCCCC[C@@H](C)Oc2ccc(NS(=O)(=O)c3cn(C)cn3)cc2C(=O)N([C@@H](C)CO)C[C@H]1C`, the growth inhibition call was “inactive”.
With `C[C@H]1CN([C@@H](C)CO)C(=O)c2cccc(NS(=O)(=O)c3cn(C)cn3)c2O[C@H]1CN(C)S(=O)(=O)c1ccccc1`, the growth inhibition call is “inactive”.
As to `C[C@@H]1CN([C@@H](C)CO)C(=O)c2cccc(NS(C)(=O)=O)c2O[C@H]1CN(C)C(=O)Nc1ccc(C(F)(F)F)cc1`, the growth inhibition call was “active”.
As for `C[C@H]1CN([C@@H](C)CO)C(=O)c2cccc(NS(=O)(=O)c3ccc(F)cc3)c2O[C@H]1CN(C)Cc1ccc(Cl)c(Cl)c1`, the growth inhibition call was “inactive”.
With `O=c1cc(CN2CC[C@H](N3CCOCC3)[C@H](CCCO)C2)nc2c(O)cccn12`, the growth inhibition call was “inactive”.
Regarding `C[C@@H]1CN([C@@H](C)CO)C(=O)c2cc(NC(=O)Nc3ccc(C(F)(F)F)cc3)ccc2O[C@H]1CN(C)Cc1ccc(-c2ccccc2)cc1`, the growth inhibition call was “inactive”.
With `Cc1cc(C(=O)Nc2cccc3c2O[C@@H](CN(C)C(=O)Nc2c(C)noc2C)[C@H](C)CN([C@H](C)CO)C3=O)n(C)n1`, the growth inhibition call was “inactive”.
`O=C(NO)c1cn(-c2ccc(C[C@H]3C(=O)O[C@@H](Cc4ccccc4)[C@H]4C=C(/C=C/C5CC5)CN43)cc2)nn1`: the growth inhibition call is “inactive”.
Consider `C[C@@H]1CN([C@H](C)CO)C(=O)Cc2cc(NC(=O)Nc3ccc4c(c3)OCO4)ccc2O[C@H]1CN(C)S(C)(=O)=O`, for which the growth inhibition call was “inactive”.
`C[C@@H]1CN([C@@H](C)CO)C(=O)c2cc(NS(=O)(=O)c3ccccc3)ccc2O[C@@H](C)CCCCO[C@@H]1CN(C)Cc1ccc2c(c1)OCO2`: the growth inhibition call is “inactive”.
Turning to `O=C(CCCCCCC(=O)Nc1ccccc1)NO`, the growth inhibition call was “inactive”.
For `O=C([C@H]1CCCO1)N1CCNCC1`, the growth inhibition call was “inactive”.
